Data: the supplement of paper PMC8728848
The full list was thinned out, with the strongest signals kept by preference.

Key:
Test in all cases: glycan array binding signal (z-score within array); higher = stronger binding
Conditions in all cases: glycan notation: IUPAC condensed, linker removed
[1] = target: Gal(b1-4)GlcNAc(b1-3)Gal(b1-4)GlcNAc(b1-3)GalNAc
In short: (§1)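 The Consortium for Functional Glycomics database supplied 3228 glycan arrays, of which those lacking an available protein sequence were dropped. The binding signal, a within-array Z-score, was averaged across arrays of the same protein sequence and across linkers. Negative scores can be read as non-binding.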

[2] = target: Gal(b1-4)GlcNAc(b1-3)[Fuc(a1-3)GlcNAc(b1-6)]Gal(b1-4)Glc
In short: as §1

Gal(b1-4)GlcNAc6P = target: Gal(b1-4)GlcNAc6P
In short: as §1

Gal6S(b1-4)Glc = target: Gal6S(b1-4)Glc
In short: as §1

[3] = target: GalNAc(a1-3)GalNAc(b1-3)Gal(a1-4)Gal(b1-4)Glc
In short: as §1

[4] = target: GalNAc(b1-3)Gal(a1-6)Gal(b1-4)Glc
In short: as §1

[5] = target: GalNAc(b1-4)GlcNAc(b1-2)Man(a1-3)[GalNAc(b1-4)GlcNAc(b1-2)Man(a1-6)]Man(b1-4)GlcNAc(b1-4)GlcNAc
In short: as §1

[6] = target: GlcNAc(b1-3)Gal(b1-4)GlcNAc(b1-2)Man(a1-3)[GlcNAc(b1-3)Gal(b1-4)GlcNAc(b1-2)Man(a1-6)]Man(b1-4)GlcNAc(b1-4)GlcNAc
In short: as §1

[7] = target: GlcNAc(b1-3)Gal(b1-4)GlcNAc(b1-3)Gal(b1-4)GlcNAc(b1-3)Gal(b1-4)GlcNAc(b1-2)Man(a1-3)[GlcNAc(b1-3)Gal(b1-4)GlcNAc(b1-3)Gal(b1-4)GlcNAc(b1-3)Gal(b1-4)GlcNAc(b1-2)Man(a1-6)]Man(b1-4)GlcNAc(b1-4)GlcNAc
In short: as §1

[8] = target: GlcNAc(b1-3)Gal(b1-4)GlcNAc(b1-3)Gal(b1-4)GlcNAc(b1-3)Gal(b1-4)GlcNAc(b1-2)Man(a1-3)[GlcNAc(b1-3)Gal(b1-4)GlcNAc(b1-3)Gal(b1-4)GlcNAc(b1-3)Gal(b1-4)GlcNAc(b1-2)Man(a1-6)]Man(b1-4)GlcNAc(b1-4)[Fuc(a1-6)]GlcNAc
In short: as §1

[9] = target: GlcNAc(b1-3)[GlcNAc(b1-6)]Gal(b1-4)GlcNAc
In short: as §1

[10] = target: GlcNAc(b1-4)GlcNAc(b1-4)GlcNAc
In short: as §1

[11] = target: GlcNAc(b1-4)[GlcNAc(b1-6)]GalNAc
In short: as §1

[12] = target: GlcNAc(b1-6)Gal(b1-4)GlcNAc
In short: as §1

[13] = target: Man(a1-3)[Man(a1-6)]Man(a1-6)[Man(a1-3)]Man(b1-4)GlcNAc(b1-4)GlcNAc
In short: as §1

[14] = target: Neu5Ac(a2-3)Gal(b1-3)GalNAc
In short: as §1

[15] = target: Neu5Ac(a2-3)Gal(b1-3)GlcNAc(b1-2)Man(a1-3)[Neu5Ac(a2-3)Gal(b1-3)GlcNAc(b1-2)Man(a1-6)]Man(b1-4)GlcNAc(b1-4)GlcNAc
In short: as §1

[16] = target: Neu5Ac(a2-3)Gal(b1-3)GlcNAc(b1-6)GalNAc
In short: as §1

[17] = target: Neu5Ac(a2-3)Gal(b1-3)[Fuc(a1-4)]GlcNAc(b1-3)Gal(b1-4)[Fuc(a1-3)]GlcNAc
In short: as §1

[18] = target: Neu5Ac(a2-3)Gal(b1-4)GlcNAc(b1-3)Gal(b1-4)GlcNAc(b1-3)Gal(b1-4)GlcNAc(b1-2)Man(a1-3)[Neu5Ac(a2-3)Gal(b1-4)GlcNAc(b1-3)Gal(b1-4)GlcNAc(b1-3)Gal(b1-4)GlcNAc(b1-2)Man(a1-6)]GalNAc
In short: as §1

[19] = target: Neu5Ac(a2-3)Gal(b1-4)GlcNAc(b1-6)[Neu5Ac(a2-3)Gal(b1-3)]GalNAc
In short: as §1

[20] = target: Neu5Ac(a2-3)Gal6S(b1-4)[Fuc(a1-3)]GlcNAc
In short: as §1

Neu5Ac(a2-6)Gal(b1-4)Glc = target: Neu5Ac(a2-6)Gal(b1-4)Glc
In short: as §1

[21] = target: Neu5Ac(a2-6)Gal(b1-4)GlcNAc(b1-2)Man(a1-3)[Man(a1-6)]Man(b1-4)GlcNAc(b1-4)GlcNAc
In short: as §1

[22] = target: Neu5Ac(a2-6)Gal(b1-4)GlcNAc(b1-3)Gal(b1-4)GlcNAc
In short: as §1

[23] = target: Neu5Ac(a2-6)Gal(b1-4)GlcNAc(b1-6)[Gal(b1-3)]GalNAc
In short: as §1

[24] = target: Neu5Ac(a2-8)Neu5Ac(a2-8)Neu5Ac(a2-3)Gal(b1-4)Glc
In short: as §1

[25] = target: Neu5Gc(a2-6)Gal(b1-4)GlcNAc
In short: as §1

B1: rCnSL-proA (Clitocybe nebularis) (protein)
chain: AAFFSLVVLLALLPFGIHASALPSTELTPRVNPNLPGPNDVFVGFRGTNNIVGAIYEKDGIKDTPLNNGADAEMGPGSYITDGLFTARIFASGSAGNNPGTTATVCKIYASGVQWRGAPKGYIPVAYFGNGPTAEQRRQTYLRTLGLPGTAIRFGNLNTNPGQGPTAPRQMVVPPGPLRSLLKASCFPAADTRLPQTLHYFEKRVDWNIITAADSQTWGH
glycan array binding signal (z-score) [1]: 1.57 | glycan array binding signal (z-score) [2]: 0.661 | glycan array binding signal (z-score) (Gal(b1-4)GlcNAc6P): -1.27 | glycan array binding signal (z-score) (Gal6S(b1-4)Glc): -0.662 | glycan array binding signal (z-score) [3]: -0.574 | glycan array binding signal (z-score) [4]: 0.329 | glycan array binding signal (z-score) [5]: 3.42 | glycan array binding signal (z-score) [6]: 0.077 | glycan array binding signal (z-score) [7]: -0.215 | glycan array binding signal (z-score) [8]: 0.698 | glycan array binding signal (z-score) [9]: -0.723 | glycan array binding signal (z-score) [10]: -0.208 | glycan array binding signal (z-score) [11]: -0.002 | glycan array binding signal (z-score) [12]: -0.312 | glycan array binding signal (z-score) [13]: 0.14 | glycan array binding signal (z-score) [14]: -0.476 | glycan array binding signal (z-score) [15]: 5.37 | glycan array binding signal (z-score) [16]: 0.201 | glycan array binding signal (z-score) [17]: -0.238 | glycan array binding signal (z-score) [18]: 4.1 | glycan array binding signal (z-score) [19]: -0.211 | glycan array binding signal (z-score) [20]: -0.672 | glycan array binding signal (z-score) (Neu5Ac(a2-6)Gal(b1-4)Glc): -0.233 | glycan array binding signal (z-score) [21]: -0.337 | glycan array binding signal (z-score) [22]: -0.269 | glycan array binding signal (z-score) [23]: -0.387 | glycan array binding signal (z-score) [24]: -0.436 | glycan array binding signal (z-score) [25]: -0.088
